Assay outcomes as filed in PubChem.
Only some compounds are listed: those with a hit (about 1.1% of all), similar ones and a draw of the others.
HEK293 viab = counter-screen for SNCA expression inhibitors: cell viability | HEK-293-SNCA-luc viability, GF-AFC fluorescence, 24 h | Potency, µM (doses to about 57.1 µM), usual class: cytotoxic | hit rate 0.12% among 150,000; further: nearly all actives have a fitted effect of over 30% in size
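HEK-293-SNCA-luc cells (1500/well) plated 24 h, then exposed 24 h to a dilution series; GF-AFC added 30 min at 37C, fluorescence 405/540 nm; normalised to medium-only and DMSO wells, Hill fit.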
SNCA expr inhib = SNCA gene expression inhibition. HEK-293 SNCA-luciferase knock-in, luminescence, 24 h. hit rate 0.17% among 140,000. AID 1671194. Potency, µM (top dose mostly 57.2 µM), actives largely listed as inhibitors; further: nearly all actives have a fitted effect of over 45% in size
GPT2 inh = blocks human glutamate pyruvate transaminase 2; Q8TD30; Recombinant GPT2, coupled pyruvate oxidase/HRP Amplex Red fluorescence; Potency, µM (titrated, usually from 57.7 µM), most hits filed as inhibitors; hit rate 0.25% among 100,000; AID 1671188; further: nearly all actives have a fitted effect of over 60% in size
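Fluorescence of coupled pyruvate oxidase/HRP/Amplex Red system (50uM Amplex, 30 min, dark) reports pyruvate formed by GPT2. Enzyme reaction: 10ng/uL GPT2, 2mM L-alanine, 250uM a-KG, 30 min room temperature, pH 7.5; 50uM AOA control.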
IP6K1 inh = blocks human inositol hexakisphosphate kinase 1; Q92551; IP6K1 kinase, ADP-Glo luminescence, 2 h; stronger effect = lower value; activity change, % (series mostly up to about 58 µM); hit rate 0.81% among 140,000; in the data active means activity change below about -25%
Target sequence (Q92551 whole entry, looked up): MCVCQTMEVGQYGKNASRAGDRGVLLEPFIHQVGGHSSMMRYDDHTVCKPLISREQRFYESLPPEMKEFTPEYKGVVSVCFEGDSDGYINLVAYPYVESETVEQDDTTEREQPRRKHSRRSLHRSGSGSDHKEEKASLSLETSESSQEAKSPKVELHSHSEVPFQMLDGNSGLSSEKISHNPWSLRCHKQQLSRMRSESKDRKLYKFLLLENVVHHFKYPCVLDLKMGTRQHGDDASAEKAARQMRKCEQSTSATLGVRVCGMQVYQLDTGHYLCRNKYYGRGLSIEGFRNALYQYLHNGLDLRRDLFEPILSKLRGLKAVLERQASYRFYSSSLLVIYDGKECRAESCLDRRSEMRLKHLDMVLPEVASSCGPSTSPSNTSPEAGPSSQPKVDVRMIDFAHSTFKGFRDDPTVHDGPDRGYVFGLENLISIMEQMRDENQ
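ADP-Glo luminescence measures ADP made by human IP6K1 during a 2 h RT reaction with ATP/IP6 (mix at 1.3 mM/130 uM); top library doses 57.5 and 19.1 uM final.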
IP6K1 inh cnf = confirmation of human IP6K1 inhibitors. shares compounds with IP6K1 inh. recombinant IP6K1 kinase, ADP-Glo luminescence, 2 h. Potency, µM (top dose mostly 49 µM), most hits filed as inhibitors. hit rate 13% among 1,200. AID 1645852; further: nearly all actives have a fitted effect of over 65% in size
Numbers stand for hits; . = inactive; ? = inconclusive; / = not tested or not shown; [ ] = dose if it differs, or a comment. Unless noted, the call rests on the fitted dose curve; in most records, active means well fitted curve in the direction sought with a large enough effect; inconclusive means small, poorly fitted or top-dose-only effect, or another doubt; inactive means no such curve, though single readings can be large; an effect the other way counts as inactive or inconclusive.

SMILES	HEK293 viab	SNCA expr inhib	GPT2 inh	IP6K1 inh	IP6K1 inh cnf
CCOc1ccccc1CN1CCO[C@@H](COC)[C@@H]1c1ccccc1	.	.	.	.	/
C[S+](=O)([O-])c1cccc(-c2cnc3[nH]cc(CC(N)=O)c3c2)c1	.	.	.	.	/
CCC1Oc2ccc(NC(=O)Cc3ccccc3)cc2CN(Cc2ccc3c(c2)OCO3)C1=O (stereo not given)	.	.	.	.	/
CN(Cc1nc(-c2ccncc2)no1)C1CCC2(CCNCC2)CC1	.	.	?	-41	.
Cc1ccc(-n2nc(-c3c(C)nc4scc(CC(=O)NCc5ccco5)n4c3=O)cc2C)cc1	.	.	.	.	/
N#CC(=Cc1ccc(O)c(O)c1)C(=O)NCc1ccccc1	.	.	?	/	?
CN(Cc1cnn(C)c1)C(=O)C1C2C(=O)N(Cc3ccc(F)cc3)C[C@@]23C=C[C@@H]1O3 (stereo not given in full)	.	.	.[11.5 µM]	-42	.
Cc1cc(=O)n(CC(=O)Nc2ccc(Br)cc2F)c(N2CCc3ccccc3C2)n1	?	?	.	.	/
Cc1ccc(-c2cc3c(=O)n(CCNC(=O)c4nn(C)c5ccccc45)ccn3n2)c(C)c1	.	.	.	.	/
CN1C(=O)N[C@@H](Cc2c[nH]c3c(Cl)cccc23)C1=O	.	/	.	.	/
COc1cccc(CN(Cc2ccco2)c2cnc(S(C)(=O)=O)nc2C(=O)Nc2cccc(Cl)c2C)c1	.	.	/	-28	.
Oc1cccc(-c2c3nc(c(-c4cccc(O)c4)c4ccc([nH]4)c(-c4cccc(O)c4)c4nc(c(-c5cccc(O)c5)c5ccc2[nH]5)CC4)C=C3)c1	.	.	.	-53	?
O=C(c1ccc2cc[nH]c2c1)N1CCN(C(=O)c2nnn3c2COC(c2ccc(Cl)cc2)C3)CC1 (stereo not given)	.	.	.	-28	.
CS(=O)(=O)c1ncc(N(Cc2ccco2)Cc2ccco2)c(C(=O)Nc2ccccc2Br)n1	.	.	/	.	/
O=C(CCn1cncn1)N1CCC(c2nccn2Cc2cccnc2)CC1	.	.	.[11.5 µM]	-38	.
COc1ccc(C(=O)Nc2noc3ccccc23)cc1	.	?	/	-58	7.3µM
CCCCOc1ccc(-c2nc(C3CC(=O)N(C4CCCCC4)C3)no2)cc1 (stereo not given)	.	?	.	.	/
COc1cc(Nc2ccc([N+](=O)[O-])cc2C(=O)O)cc2ccccc12	.	/	.	-25	?
C=Cc1ccc(Cn2c(C(=O)O)c(CNCCc3ccco3)c3ccc(C)cc32)cc1	?	.	/	-29	.
COc1cccc(-c2nc3cc4c(cc3cc2CN2CCCOCC2)OCO4)c1OC	.	.	.[11.5 µM]	-35	.
Cc1ccc(CN(Cc2ccco2)C(=O)c2oc3c(C)c(C)ccc3c2C)cc1	.	.	/	-29	?
O=C(NCc1ccc2c(c1)OCO2)C1CCN(C(=O)c2ccc(-c3cccs3)cc2)CC1	/	/	/	.	/
O=C(C1C2C(=O)N(Cc3ccc(F)cc3)C[C@@]23C=C[C@@H]1O3)N1CCSCC1 (stereo not given in full)	.	.	.	.	/
O=C(NC1CCCCCC1)c1nc2sccn2c1-c1ccc(C(F)(F)F)cc1	.	?	.	.	/
Cc1cccc(CNC(=O)c2ccc(Cn3c(SCc4ccccc4)nc4cccnc43)cc2)c1	?	.	/	.	/
SMILES	HEK293 viab	SNCA expr inhib	GPT2 inh	IP6K1 inh	IP6K1 inh cnf
CN1CC2(CCN(C(=O)c3ccccc3-c3nn[nH]n3)CC2)CC1C(=O)O (stereo not given)	.	.	.[11.5 µM]	-38	.
Cc1ccc(C(=O)Nc2noc3ccccc23)cc1	.	/	.	-55	?
Cc1ccc(-n2c(=O)c3c4c(sc3n(CC(=O)Nc3cccc(Cl)c3)c2=O)CCCCC4)cc1C	.	.	/	.	/
Cc1ccc(C2Cn3nnc(C(=O)N4CCC(C(=O)NC5CC5)CC4)c3CO2)cc1 (stereo not given)	.	.	.	.	/
O=C(NCc1ccccc1)c1nc(S(=O)(=O)Cc2ccccc2)ncc1Cl	?	?	/	.	/
CCn1c2c(c(=O)n3ncc(C(=O)Nc4ccc(C(=O)OC)cc4)c13)CN(Cc1ccc(OC)cc1)CC2	.	.	/	-35	.
CC(C)c1nc2ccc(C(=O)NCCCN3CCN(c4ccc(F)cc4)CC3)cc2o1	.	.	/	.	/
NC(=O)Cc1c[nH]c2ncc(-c3cccc(C(F)(F)F)c3)cc12	.	.	.	-32	?
Cn1c(=O)nc2n(-c3ccc(Cl)c(Cl)c3)c3cc(Cl)ccc3cc-2c1=O	.	?	/	.	/
